Assay results: PubChem BioAssay AID1159580 (chemical genetic matrix, 2015)
Several values for one entry are separate records, joined by “and”; a condition that tells them apart may be missing. Equal entries are not always repeated. Screen size: about 5,500 compounds; about 2,000 (36%) were called active. Not shown: some 18% with an inconclusive outcome. No stated cut-off is given here; in the data, active means normalized growth mostly below about 0.91 (no sharp cut-off); inconclusive means no clear call, values can overlap the other calls; inactive means mostly above about 0.92. Some of the results follow.

Assay: chemical genetic growth profiling, strain panel (AID 1159580);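 further: tested at 20 µM; growth read once vehicle control cultures reached saturation at 30 °C; 1 = growth at the plate median or of vehicle wells; lower values mean less growth of the strain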
Details: S. cerevisiae deletion strains, growth OD

Measured: normalized growth

NCC(O)c1ccc(O)c(O)c1 (stereo unspecified)
inactive: locus YAL040C, strain CLN3, hits give low values 1.01 and 1.02 | locus YCL061C, strain MRC1 (second series), hits give low values 0.998 | locus YDR363W, strain ESC2, hits give low values 0.991 | locus YER002W, strain NOP16, hits give low values 1.02 and 0.999 | locus YGR078C, strain PAC10, hits give low values 1 | locus YJR075W, strain HOC1, hits give low values 1.02 | locus YMR263W, strain SAP30, hits give low values 1.01 | locus YMR307W, strain GAS1, hits give low values 1.02 | locus YNL153C, strain GIM3, hits give low values 1.01 | locus YNL175C, strain NOP13, hits give low values 0.999 and 1.01 | locus YNL197C, strain WHI3, hits give low values 0.995 and 1.01 | locus YNL224C, strain SQS1, hits give low values 0.987 and 0.982 | locus YNL322C, strain KRE1, hits give low values 0.997 and 1.02 | locus YOR083W, strain WHI5 (second series), hits give low values 0.98 and 0.991 | locus YPL055C, strain LGE1, hits give low values 1 | locus YPL241C, strain CIN2, hits give low values 1.01
